From PubChem BioAssay
The list is not random: actives were taken first. Their share in the collection is about 20%.
CHX counter: counter-screen hit for Shiga toxin inhibitors, cycloheximide | 12% of 300,000 active | max response, % | cell reporter, cycloheximide protein synthesis inhibition counterscreen; in the data active = max response mostly above about 13%, no sharp cut-off; inactive = mostly below about 14%; note: read at 38.3 µM for the half of the compounds with a filed dose; 0% is about no effect
Shiga inhibitor: Shiga toxin inhibition | Vero cells, Shiga toxin protein synthesis inhibition reporter | inhibition, % at 38.7 µM | 9.2% of 290,000 active; in the data active = inhibition mostly above about 28%, no sharp cut-off; inactive = mostly below about 43%; note: 0% is about no effect
Pf growth 96h: P. falciparum growth inhibition at 96 hours; P. falciparum luciferase reporter growth, 96 h; Potency, µM (series often up to 28.7 µM), for the others: top-dose activity change, negative = inhibition, usual class: inhibitors; AID 504834; 6.9% of 320,000 active; note: potency is the fitted concentration of half-maximal effect; % is set by controls: 0 for no effect and ±100 for the full control effect
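Luminescence readout: decreased luciferase signal marks inhibited growth of reporter-expressing P. falciparum in infected red cells (2% hematocrit, 0.05% parasitemia final), exposed to compound two generations (96 h, 37 C, 5% CO2).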
Pf growth 48h: inhibits P. falciparum growth in the first generation, 48 h; Potency, µM (doses to about 28.7 µM), for the others: top-dose activity change, negative = inhibition, usual class: inhibitors; P. falciparum luciferase growth in erythrocytes, 48 h; 5.9% of 310,000 active; note: potency is the fitted concentration of half-maximal effect; % is set by controls: 0 for no effect and ±100 for the full control effect
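Parasite viability was followed by luminescence of a genomically integrated firefly luciferase. Cultures held 0.1% parasitemia at 2% hematocrit (final), incubated under 5% CO2 at 37 C.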
HCMV inh: blocks human cytomegalovirus replication | HFF cells, HCMV-luciferase reporter, 72 h; hits give low values | activity change, negative = inhibition, % at 57.5 µM | 4.5% of 410,000 active | AID 1259415; in the data active = activity change below about -60%; inconclusive = no clear call, values can overlap the other calls; inactive = above about -39%; note: % is set by controls: 0 for no effect and ±100 for the full control effect
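Cell-based, HFFs, 1000 cells/well, 16 h 37C; cpds in DMSO + HCMV-luc, MOI 1 PFU/cell; 72 h 37C; OneGlo luminescence after 5 min RT; norm. to buffer vs Salinomycin 10uM.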
* = called active by the depositor; u = inconclusive; x = no result shown; + = active, no number. Unless noted, calls come from the whole dose curve; as a rule, active = well fitted inhibition curve with a large enough effect; inconclusive = small, poorly fitted or top-dose-only effect, or another doubt; inactive = no such curve, though single readings can be large or run the other way.

SMILES | CHX counter | Shiga inhibitor | Pf growth 96h | Pf growth 48h | HCMV inh
CNC(=O)NC(=O)C(C)OC(=O)c1c2c(nc3ccccc13)/C(=C/c1cccs1)CC2 (stereo unspecified) | 32* | 23* | 33% | 35% | -11
COc1ccc(C2=CC(=O)C=CC2=O)cc1 | 9.3* | -2 | 10µM* | 9.3µM* | x
Cc1cc(=O)n(Cc2ccc(F)cc2Cl)c2c1c(C)nn2C | x | x | x | x | -5
CCOC(=O)/C(=N\Nc1ncnc2ccccc12)c1ccc(C)cc1 | 18* | 23 | 407% | 170% | 150
CC(C)(CNC(=O)c1ccc(S(=O)(=O)Nc2cccc(C(F)(F)F)c2)cc1)N1CCOCC1 | x | x | -4% | u | 5
CCCN1C=CC(=C/C=C(\C#N)C(=O)OCC)C=C1 | 28* | 93* | 107% | 93% | x
COc1ccc(NC(=O)c2c3c(nc4ccccc24)CCC3)cc1S(=O)(=O)N1CCOCC1 | -2 | -6 | u | u | 51
NC(=S)NN=Cc1nccc2c(C(F)(F)F)cccc12 | x | x | x | x | -74*
O=C(/C=C/c1ccccc1)NCCC1=CCCCC1 | 38* | 40* | 362% | -28% | -10
CC1CCN(c2c([N+](=O)[O-])nn(-c3ccc4c(c3)OCCO4)[n+]2[O-])CC1 | 61* | 162* | x | x | 14
COc1ccccc1OCc1ccc(C(=O)NC(C)(C)C)o1 | 12* | 20 | 93% | 18% | 16
Cc1ccc(-n2nc(-c3ccc(OC(F)(F)F)cc3)cc2N)cc1C | 15* | 33 | -11% | -62% | 15
COc1c(-c2ccc(O)cc2)oc2cc(O)cc(O)c2c1=O | 7 | 11 | -7% | u | -5
Cc1ccc(C)n1Cc1ccccc1Cl | -2 | -9 | 12% | -16% | -12
CCOc1ccccc1NC(=O)C(Sc1nnnn1C)c1ccccc1 (stereo unspecified) | 4 | -2 | -3% | 0% | 2
Cc1nn(-c2ccccc2)c(N2CCCC2)c1/C=N/O | -1 | -7 | x | 0% | 17
c1ccc(-c2noc(-c3ccc4c(c3)OCO4)n2)cc1 | 64* | 109* | 34% | 130% | 0
CCOc1ccc(CNC(=O)CN2C(=O)C3CCCCN3c3ccc(C(=O)N4CCCC4)cc32)cc1 (stereo unspecified) | x | x | x | x | -8
COc1ccccc1C(=O)N/C(N)=N/c1nc2ccccc2o1 | 20 | 37* | 50% | 45% | 98
